Screens deposited in PubChem BioAssay by National Center for Advancing Translational Sciences (NCATS).
Hits are enriched below; roughly 3.1% of the tested compounds scored in any of these assays.
D3 ag – D3 dopamine receptor (human) agonism; 0.58% of 410,000 active; P35462; max activation, %; D3R DiscoveRx beta-arrestin cells, luminescence, 90 min; AID 652048; in the data active = max activation above about 30%
Target sequence (P35462 whole entry, looked up): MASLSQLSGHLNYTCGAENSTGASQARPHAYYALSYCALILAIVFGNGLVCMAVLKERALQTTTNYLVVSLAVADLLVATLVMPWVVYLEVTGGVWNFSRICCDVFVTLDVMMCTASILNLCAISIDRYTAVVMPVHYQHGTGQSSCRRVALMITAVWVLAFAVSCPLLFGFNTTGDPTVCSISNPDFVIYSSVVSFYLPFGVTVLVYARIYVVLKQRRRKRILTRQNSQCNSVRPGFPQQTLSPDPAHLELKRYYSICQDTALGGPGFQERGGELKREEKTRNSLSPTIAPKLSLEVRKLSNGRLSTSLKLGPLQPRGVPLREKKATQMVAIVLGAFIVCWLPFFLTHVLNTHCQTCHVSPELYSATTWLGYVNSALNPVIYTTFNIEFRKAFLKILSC
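Cells at 1500/well, incubated overnight, then treated with pinned compounds (dopamine as control) for 90 min at 37 degrees C. DiscoveRx reagent added for 30 - 60 minutes at room temperature; luminescence read.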
RGS4 inhibitor – blocks human RGS4-accelerated GTP hydrolysis; P49798; Transcreener GDP fluorescence polarization, RGS4-accelerated GTP hydrolysis; Potency, µM (series often up to 114 µM), hits mostly inhibitors; 0.039% of 390,000 active; AID 504845; active = well fitted inhibition curve with a large enough effect; inconclusive = small, poorly fitted or top-dose-only effect; inactive = no such curve, though single readings can be large or run the other way; also: nearly all actives have a fitted effect of over 75% in size
Target sequence (P49798 whole entry, looked up): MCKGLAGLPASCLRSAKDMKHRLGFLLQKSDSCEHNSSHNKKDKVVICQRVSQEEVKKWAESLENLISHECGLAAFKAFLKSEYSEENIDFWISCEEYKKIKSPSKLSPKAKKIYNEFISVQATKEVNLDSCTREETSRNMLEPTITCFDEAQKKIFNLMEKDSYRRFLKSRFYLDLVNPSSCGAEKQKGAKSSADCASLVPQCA
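MLSMR compounds (23 nl, pin-transferred) preincubated 10 min at room temperature with a 500nM (2x) first reagent, then RGS4 at 900nM (2x) plus Transcreener GDP mix added; fluorescence polarization (620/688 nm) read before and after 90 min at 30 °C.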
D3 antag – D3 dopamine receptor (human) antagonism | P35462 | D3R cells, DiscoveRx beta-arrestin luminescence, antagonist mode; active compounds read low | max response, negative = inhibition, % | 2.5% of 360,000 active | AID 652054; in the data active = max response below about -50%; inconclusive = no clear call, values can overlap the other calls
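Cells expressing the human receptor were seeded at 1500 cells/well, incubated overnight at 37 degrees C in 5% CO2, then exposed to library compounds with dopamine controls for 90 minutes at 37 degrees C before luminescent detection.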
uPA generation – blocks generation of uPA at the cell surface; cell surface uPA generation assay, qHTS; Potency, µM (titrated, usually from 38.3 µM), usual class: inhibitors; 0.31% of 330,000 active; active = well fitted inhibition curve with a large enough effect; inconclusive = small, poorly fitted or top-dose-only effect; inactive = no such curve, though single readings can be large or run the other way; tested in mouse RAW 264.7 cells; also: nearly all actives have a fitted effect of over 55% in size
Large screens that a line does not name were inactive; ! = repeats disagree.

Cc1ccc(C)c(CN2CCC(CNC(=O)Nc3ccc(C)c(C)c3)CC2)c1	D3 antag inconclusive
O=C(NCCCN1CCN(c2ccccc2F)CC1)Nc1ccccc1[N+](=O)[O-]	D3 antag -89
Cc1ccc(C)c(N2CCN(C(=O)c3cn(CC(C)C)c(=O)c4c3c3ccccc3n4C)CC2)c1	none (no result: D3 antag, uPA generation)
COc1cc(OC)nc(Nc2nc(C(N)Cc3ccc(Cl)cc3)cs2)n1 (configuration not stated)	none (no result: RGS4 inhibitor, uPA generation)
CCCCCCCCCCCCCCCC(=O)OC[C@@H](O)[C@H]1OC[C@H](O)[C@H]1O	none (no result: RGS4 inhibitor, D3 antag, uPA generation)
CCn1c(CNc2ccc(F)cc2)nnc1SCCN1CCCCC1	none
Cc1sc2nc(SCc3ccc(C(=O)O)cc3)n(Cc3ccco3)c(=O)c2c1C	D3 ag 84
O=[N+]([O-])c1ccc(Cl)c(/C=N/n2c(COc3ccccc3)n[nH]c2=S)c1	RGS4 inhibitor inconclusive, D3 antag -58, uPA generation inconclusive
NC(=O)NNC1=Nc2cccc3cccc1c23	none (no result: uPA generation)
COc1cc(CN(C(=O)c2cccc(C)c2)c2ccccn2)cc(OC)c1OC	none (no result: D3 antag, uPA generation)
Oc1c(CN2CCCCC2)cc(COCc2ccccc2)c2cccnc12	D3 antag -125
CCN(CC)CCCn1c(=S)[nH]c2ncccc2c1=O	D3 antag -53
CCOC(=O)C1CCCN(c2cc(C)nc3c(-c4ccccc4OC)c(C)nn23)C1 (configuration not stated)	none (no result: D3 antag, uPA generation)
O=C(CN1CCN(Cc2ccccc2)CC1)Nc1cccc(C(F)(F)F)c1	none (no result: uPA generation)
O=S(=O)(c1ccc(OCC(O)CN2CCCCC2)cc1)N1CCOCC1 (configuration not stated)	none
Cc1ccc(-n2nc3c(c2NC(=O)c2cccs2)CSC3)cc1	none
Clc1ccccc1CNc1ncnc2c1nc1n2CCCC1	none (no result: D3 antag, uPA generation)
CC12CCC(C(=O)N(CCCCN3CCN(c4ccccn4)CC3)C1=O)C2(C)C (configuration not stated)	D3 ag 86
CC1(C)SC(=S)N(/N=C/c2ccc(O)cc2)C1N(O)C(=O)Nc1ccc([N+](=O)[O-])cc1 (configuration not stated)	none
O=C(CSc1c2c(nc3ccccc13)CCC2)Nc1ccc(F)cc1F	none (no result: D3 antag, uPA generation)
CCCCn1c(N)c(N(CC(C)C)C(=O)C2CCN(S(=O)(=O)c3ccc(C)cc3C)CC2)c(=O)[nH]c1=O	none
COc1cc(OC)c2c(-c3ccccc3)cc(=O)oc2c1C(CCN1CCCC(C)C1)c1ccc2c(c1)OCO2 (configuration not stated)	D3 antag -70, uPA generation inconclusive
Cc1cccc(C(=O)NCN2CCN(c3ccccc3C#N)CC2)c1	D3 antag -76.4
CC(C)NC(=O)c1ccc(Cn2c(SCC(N)=O)nc3ccccc3c2=O)cc1	none (no result: D3 antag, uPA generation)
COc1ccc(Cl)cc1Nc1sc(C(=O)c2ccccc2)c(N)c1C(=O)Nc1ccccc1	none (no result: D3 antag, uPA generation)
O=S(=O)(NCCc1nnc2ccc(SCc3cccc(Cl)c3)nn12)c1ccccc1	none (no result: D3 antag, uPA generation)
Cc1ccc(NC(=O)C2CCCN(S(=O)(=O)c3c(C)n[nH]c3C)C2)cc1C (configuration not stated)	none (no result: D3 antag, uPA generation)
Cc1cccc(N2CCN(C(=O)Cn3ncc4c3-c3cc(C)ccc3OC4)CC2C)c1 (configuration not stated)	D3 ag 32 (no result: D3 antag, uPA generation)
CCn1c(SCC(=O)N2CCCc3ccccc32)nnc1-c1cccs1	D3 antag -68
O=C(C1CCN(CC2CC=CCC2)CC1)N(CCc1ccccc1)Cc1ccccc1 (configuration not stated)	D3 antag -61
O=C(c1ccc2c(c1)OCO2)C1CCCN(Cc2cc(F)ccc2-n2cccn2)C1 (configuration not stated)	none
CCOC(=O)N1CCN(C(=O)c2ccc(Cn3c(=S)[nH]c4cc5c(cc4c3=O)OCO5)cc2)CC1	D3 ag 85 (no result: uPA generation)
COC(=O)c1c(C)sc(-c2c(-c3ccc(F)cc3)[nH]c3[nH]c(=O)[nH]c(=O)c23)c1O	none (no result: D3 antag, uPA generation)
O=C(O)CCN1CCc2ccccc21	none
CCSc1nnc(NC(=O)c2ccccn2)s1	D3 antag -84
Clc1cccc(CNCCCSc2ncccn2)c1Cl	D3 antag -70
Cc1nc2cc(C(F)(F)F)ccc2n1CCNc1nc(-c2ccc(F)cc2)cs1	none
CCc1ccccc1NC(=O)CN1C(=O)C2CCCN2c2ccc(S(=O)(=O)N(CC)CC)cc21 (configuration not stated)	none (no result: D3 antag, uPA generation)
Cc1cn2c(=O)cc(COc3ccc(NC(=O)c4ccc(C(C)(C)C)cc4)cc3)nc2s1	D3 ag 51 (no result: D3 antag, uPA generation)
C/C(=N\NC(=O)c1cccc(Br)c1)c1ccccn1	D3 antag -53
CCOc1cc(CNC(=O)Cn2ncn3c(cc4cc(F)ccc43)c2=O)cc(OCC)c1OCC	none (no result: D3 antag, uPA generation)
Cc1ccc(-c2nc(Nc3ccc(O)cc3)c3ccccc3n2)cc1	none
CN1CCc2cccc3c2[C@H]1Cc1ccc(O)c(O)c1-3	D3 ag 76!, RGS4 inhibitor inconclusive, uPA generation inconclusive
CC1CCN(S(=O)(=O)c2ccc3c(c2)c(=O)c(C(=O)N2CCN(c4cccc(Cl)c4)CC2)cn3C)CC1	none (no result: D3 antag, uPA generation)
O=C1C2CCCCN2C(=O)N1CCN1CCN(c2ccc(F)cc2)CC1 (configuration not stated)	none
O=C(c1ccc([N+](=O)[O-])cc1)N1CCc2ccccc21	D3 antag -55
COc1ccc(C(=O)Nc2nc3c(s2)Cc2c(Br)ccc(OC)c2-3)cc1OC	none (no result: D3 antag, uPA generation)
CC(C)(C)c1ccc(OCC(O)CN2CCN(c3ccccn3)CC2)cc1 (configuration not stated)	D3 ag 64.0
O=C1c2ccccc2C(=O)c2c(O)c(O)cc(O)c21	D3 antag -66.9
O=c1c2ccccc2cnn1Cc1n[nH]c(=S)n1-c1ccc(F)c(Cl)c1	none
COc1ccccc1N1CCN(Cc2ccco2)CC1	D3 antag -76
COC(=O)c1c(NC(=O)c2cccs2)sc2c1CCC(C)C2 (configuration not stated)	none
Cc1ccc(N=Nc2ccc(O)c3ncccc23)cc1C	D3 antag -69, uPA generation inconclusive
Cc1ccc(NC(=O)C2(C)CCN2C(=O)CC(c2ccccc2)c2ccccc2)cc1 (configuration not stated)	D3 ag 67 (no result: RGS4 inhibitor, uPA generation)
COc1cccc(C2C3(C#N)C(N)=NC(OC)(OC)C23C#N)c1 (configuration not stated)	none
COc1cc(OC)c2c(-c3ccccc3)cc(=O)oc2c1C(CCN1CCCCC1)c1ccc(N(C)C)cc1 (configuration not stated)	uPA generation 10µM
Cc1cc(NC(=O)c2cc(-c3ccc(F)cc3)on2)nn1Cc1ccc(Cl)cc1	none (no result: D3 antag, uPA generation)
CCC(=O)Oc1ccc(C/C(=N\O)c2ccc(O)cc2O)o1	D3 ag 55.9
Cc1cccc(CS(=O)(=O)c2ncc(Cl)c(C(=O)NCc3ccccc3)n2)c1	RGS4 inhibitor inconclusive, D3 antag -82, uPA generation inconclusive
CCN(CC)CCCNC(=O)/C(=C\c1cccn1C)NC(=O)c1cccs1	none
O=S(c1ccc2ccccc2c1)c1cnns1 (configuration not stated)	D3 antag -55
CCc1ccc(Nc2nc(-c3cc4cccc(OC)c4oc3=O)c(CC)s2)cc1	D3 ag 50 (no result: D3 antag, uPA generation)
CCOc1ccc(C(=O)OCc2cc(=O)n3cc(C)sc3n2)cc1	none (no result: D3 antag, uPA generation)
